Results published in PubChem BioAssay (NCI).
About 83,000 compounds went through this panel and 20% of them were active in at least one assay; those are over-represented in the sample as a whole.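 Note: values are percent growth. 100 is the growth of untreated cells, values between 100 and 0 indicate rising inhibition; between -100 and 0 indicates cell death.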 Unmarked numbers belong to inactive results. Activity calls are given as the source filed them. How the source made its calls: active means growth percent below 10; inactive means the rest.

Assays:
Assay in all cases: NCI-60 one-dose screen, 48 h (100 = growth as untreated, 0 = no growth, -100 = all killed)
T-47D breast = conditions: 10 µM
BT-549 breast = conditions: 10 µM
MDA-MB-435 melanoma = conditions: 10 µM
SW-620 colon = conditions: 10 µM
MCF7 breast = conditions: 10 µM unless noted
HCT-116 colon = conditions: 10 µM
HCC-2998 colon = conditions: 10 µM
KM12 colon = conditions: 10 µM

SMILES	growth (T-47D breast)	growth (BT-549 breast)	growth (MDA-MB-435 melanoma)	growth (SW-620 colon)	growth (MCF7 breast)	growth (HCT-116 colon)	growth (HCC-2998 colon)	growth (KM12 colon)
O=S(=O)(O)CC(O)CN1CCN(CCO)CC1 (stereo not drawn)	108%	99.3%	113%	105%	96%	101%	89.4%	107%
COc1cc(CCN=Cc2ccccc2O)c([N+](=O)[O-])cc1OC	97.9%	91.2%	110%	104%	104%	95%	101%	107%
O=C1OC(c2ccc(F)cc2)CC1CN1CCOCC1 (stereo not drawn)	93.6%	95.5%	109%	102%	97.6%	92.5%	98.8%	102%
CC(=O)c1ccc2c(ccc3ccccc32)c1	98.9%	98.1%	96.3%	99.7%	96.3%	90.3%	109%	106%
O=S(=O)(O)c1cc(O)c2c(N=Cc3ccccc3O)c(S(=O)(=O)O)ccc2c1	106%	101%	109%	103%	104%	98.4%	102%	103%
CCCCC1C(=O)N(c2ccccc2)N(c2ccccc2)C1=O	109%	98.8%	108%	106%	115%	102%	109%	109%
N#CCCc1ccc(O)cc1	101%	114%	99.8%	102%	98.4%	116%	115%	114%
CC1(C)N=C(N)N=C(N)N1c1ccc(Cl)cc1	94.6%	76%	28.8%	34.3%	41.1%	25.1%	36.8%	50.1%
CCCC(C)OCC(=O)O (stereo not drawn)	126%	127%	108%	101%	99.9%	101%	106%	101%
O=C1OC(=O)C2C1C1(Cl)C(Cl)=C(Cl)C2(Cl)C2C(=O)OC(=O)C21 (stereo not drawn)	95.4%	103%	101%	113%	95.8%	102%	108%	106%
COc1ccc(OC)c(/C=C2\CCc3ccccc3C2=O)c1	56.3%	44.3%	-37.9% (active)	17.4%	12.1%	19.3%	73.9%	22.8%
Cc1ccc(C(O)C2CC2)cc1 (stereo not drawn)	97.4%	107%	103%	100%	104%	107%	113%	107%
C=CCOC(=O)C(=O)OCC=C	93.9%	101%	120%	103%	101%	101%	107%	102%
C/C(=N/NC(N)=O)c1ccco1	83.5%	102%	107%	109%	98.4%	101%	92.1%	102%
Cc1ccc(C(=O)NC2c3ccccc3Oc3ccccc32)cc1	60.5%	62.6%	6.21% (active)	38.9%	21.7%	30.3%	75.6%	51.3%
O=C(O)c1ccnc(Br)c1	96.9%	105%	104%	103%	91.7%	103%	107%	103%
CC1(C(=O)O)NC(C(=O)O)Cc2c1[nH]c1ccccc21 (stereo not drawn)	95.7%	119%	94.6%	97.8%	98%	92.6%	104%	103%
CN(C)c1ccc(S(=O)(=O)O)cc1	87.6%	98.6%	110%	111%	99.8%	96%	103%	104%

SMILES	growth (T-47D breast)	growth (BT-549 breast)	growth (MDA-MB-435 melanoma)	growth (SW-620 colon)	growth (MCF7 breast)	growth (HCT-116 colon)	growth (HCC-2998 colon)	growth (KM12 colon)
CN(C)Cc1cc(C(C)(C)CC(C)(C)C)ccc1O	86.4%	100%	107%	109%	95.4%	89.3%	96.5%	104%
CC(=O)c1ccc(C(C)(C)C)cc1	98.2%	102%	106%	110%	94.5%	97.5%	96.2%	102%
CN(C)c1ccc2nc3ccc(=N)cc-3sc2c1	19.1%	51.6%	-59.8% (active)	23.5%	23.9%	16.7%	67.4%	38%
Cc1ccc(/C(C#N)=C/c2ccc3c(c2)OCO3)cc1	64.1%	87.1%	-11.1% (active)	32%	49.7%	72.8%	74.3%	26.1%
COc1cc(C(=O)N/N=C/c2cccc([N+](=O)[O-])c2)cc(OC)c1OC	51.9%	58%	1.31% (active)	23.8%	23.9%	23.9%	52.7%	19%
COc1cc2c(cc1OC)[C@H](C(=O)O)[C@@H](c1ccc(OC(C)C)c(OC)c1)N(C)C2=O	96%	91.6%	101%	109%	108%	101%	108%	107%
CC(C)CCOC(=O)c1ccccc1	99.5%	102%	106%	108%	99.7%	103%	110%	106%
CCN(CC)CCCC(C)Nc1ccnc(/C=C/c2ccc(Cl)cc2)c1 (stereo not drawn)	-4.4% (active)	29.1%	-53.4% (active)	-53.2% (active)	-26.6% (active)	-10.5% (active)	-23.6% (active)	25.3%
COc1cc2nc3cc([N+](=O)[O-])ccc3c(Cl)c2cc1OC	83.2%	51.3%	93.2%	104%	83%	95.7%	106%	110%
COC(=O)/C=C1\Sc2cc(F)ccc2NC1=O	84.5%	127%	100%	127%	83.7%	90.1%	126%	107%
CC1CCC2C(C)(C)C3CC12CC1OC13C (stereo not drawn)	99.3%	107%	107%	98.8%	102%	101%	127%	111%
O=[N+]([O-])c1ccc(/C=C/C=C/c2ccccc2)c(Cl)c1	74.3%	102%	99.5%	98.1%	74.2%	76.6%	97.3%	94.5%
COC1=CC(=O)c2nc(Cl)ccc2C1=O	-38.7% (active)	106%	-42.1% (active)	-59.8% (active)	-56.8% (active)	-32.7% (active)	100%	91.3%
Cc1cc(O)ccc1O	101%	83.5%	97.7%	117%	94.7%	96.4%	121%	105%
CC(C)C(C#N)(C(C)C)C(C)C	104%	102%	96.3%	101%	97.7%	103%	110%	103%
COc1cccc(/C=N/NC(=S)NC2CC3CCC2C3)c1O (stereo not drawn)	35.7%	79.8%	76.4%	57.9%	37.8%	24.8%	96.3%	69.1%
CC(=O)Nc1cccc(NC(C)=O)n1	87.1%	107%	101%	99.1%	99%	98.9%	130%	105%
OC1OC(COC(c2ccccc2)(c2ccccc2)c2ccccc2)C(O)C(O)C1O (stereo not drawn)	87.5%	99.6%	90.9%	105%	93.3%	90.7%	110%	107%
